Experimental data reported in PubChem BioAssay (NCATS).
Results filed as inconclusive are left out. Active and inactive are the calls of the source. Calls come from the whole dose curve; as a rule, active = well fitted cell-killing curve with a large enough effect; inconclusive = small, poorly fitted or top-dose-only effect; inactive = flat fitted curve, though single readings scatter.

Assay: qHTS of pediatric cancer cell lines to identify multiple opportunities for drug repurposing: Primary screen for BT-12 cells (AID 1347101); note: nearly all actives have a fitted effect of over 25% in size
Conditions: BT-12 viability, CellTiter-Glo luminescence, 48 h; series mostly up to 57.3 µM
Excerpt: Drug repurposing or repositioning has been offered as a strategy for drug development in oncology programs. This approach has special potential for childhood cancers and other rare or orphan diseases, where the expected return on new drug development has been a disincentive to pharmaceuticals.
In this project we exploit the poly-pharmacology of drugs to discover new indications via phenotypic screening of a panel of 19 well-characterized cell lines derived from solid tumors seen in children and adolescents. The goal is to identify approved drugs with previously unrecognized anticancer properties that has the potential to reveal new mechanisms and biological processes involved in carcinogenesis or drug resistance. We employed a titration-based paradigm (quantitative high-throughput screening or qHTS), where all compounds were tested at multiple concentrations for their effect on cell viability. Concentration-response curves (CRCs) were derived directly from the primary screen, and both potency and efficacy values were used to identify compounds with robust bioactivity profiles. We screened the NIH Chemical Genomics Center (NCGC) Pharmaceutical Collection (NPC) and Mechanism Interrogation Plate (MIPE) small molecule collections of approved and investigational compounds against these cell lines; and measured metabolically active cells after 48 hours of compound treatment as a proxy for cell viability.
Assay Submitter: Nathalia J. Martinez, National Center for Advancing Translational Sciences, National Institutes of Health, Rockville, MD, USA; email: natalia.martinez@nih.gov
[1] Shen, M et al. Quantitative high-throughput phenotypic screening of pediatric cancer cell lines identifies multiple opportunities for drug repurposing. Oncotarget 2017 Dec 19;9(4):4758-4772. PMID 29435139.
The cells were obtained from University of North Carolina (UNC), Pediatric Preclinical Testing Program (PPT), and Coriell Institute (CI).
qHTS cell viability assay:
Cells were assayed in growth media at a density of 500-1,000 cells/well. Five microliters of cells were dispensed into 1,536-well, white, solid-bottom, TC-treated plates (Greiner Bio One) using a multidrop dispenser and incubated at 37 degrees C, 5% CO2, under a humidified atmosphere for 5 hours. Twenty-three nanoliters of compounds and controls (neutral control DMSO or positive control bortezomib at final concentration of 2.3 µM) were subsequently transferred by Kalypsys pintool. For primary screens, the MIPE collection was tested at 11-point dilutions (final concentrations range from 0.78 nM to 46 µM) and the NPC collection at 8-point dilutions (final concentrations range from 0.59 nM to 46 µM). Compounds tested in follow-up screens were assayed at 11-point dilutions. Cells were incubated for 48 hours, followed by addition of 3 µL of CellTiter-Glo (Promega). After a 15 min incubation at room temperature, samples were analyzed for luminescence intensity using a ViewLux High-throughput CCD imager equipped with clear filters.
Potency is the fitted concentration of half-maximal effect.

Structure (SMILES)	Potency
Cc1ccc2nc(NC(=O)CSc3nc4c(c(=O)n3-c3ccccc3)SCC4)sc2c1	5.44 µM (active)
COc1ccc(F)c(F)c1C(=O)c1cnc(NC2CCN(S(C)(=O)=O)CC2)nc1N	3.43 µM (active)
c1ccc2c(CCNc3ccc(Nc4ccncc4)cc3)c[nH]c2c1	21.7 µM (active)
CN[C@H]1CCc2cc(OC)c(OC)c(OC)c2-c2ccc(OC)c(=O)cc21	0.0039 µM (active)
C=CC(=O)Nc1cc2c(Nc3ccc(F)c(Cl)c3)ncnc2cc1OCCCN1CCOCC1	21.7 µM (active)
Cc1cc(C(=O)N2CCN(c3cccc(Cl)c3)CC2)n(-c2ccccc2)n1	6.85 µM (active)
OCCCNc1cc(-c2ccnc(Nc3cccc(Cl)c3)n2)ccn1	0.193 µM (active)
COc1cc2ncn(-c3cc(OCc4ccccc4C(F)(F)F)c(C(N)=O)s3)c2cc1OC	21.7 µM (active)
CCOc1cc2ncc(C#N)c(Nc3ccc(F)c(Cl)c3)c2cc1NC(=O)C=CCN(C)C	7.69 µM (active)
OCc1ccc(-c2ccc(-c3ccc(CO)s3)o2)s1	30.6 µM (active)
CC(C)(C)c1cc(C(C)(C)C)c(NC(=O)c2c[nH]c3ccccc3c2=O)cc1O	inactive
O=C(C=Cc1cccc(S(=O)(=O)Nc2ccccc2)c1)NO	11.1 µM (active)
Cc1[nH]c2ccccc2c1CCNCc1ccc(C=CC(=O)NO)cc1	0.611 µM (active)
CC(C)c1cnn2c(NCc3ccccc3)cc(N[C@@H](CO)[C@H](O)CO)nc12	0.344 µM (active)
Cn1cncc1[C@@](N)(c1ccc(Cl)cc1)c1ccc2c(c1)c(-c1cccc(Cl)c1)cc(=O)n2C	21.7 µM (active)
Nc1ncnc2c1c(-c1cccc(OCc3ccccc3)c1)cn2C1CC(CN2CCCC2)C1 (stereo not given)	27.3 µM (active)
O=C1CCC[C@@H]2[C@H]3CCC[N+]4([O-])CCC[C@@H](CN12)[C@@H]34 (stereo not given in full)	inactive
Nc1nccc(Oc2ccc(NC(=O)c3c[nH]cc(-c4ccc(F)cc4)c3=O)cc2F)c1Cl	13.7 µM (active)
CCN1CCN(Cc2ccc(-c3cc4c(N[C@H](C)c5ccccc5)ncnc4[nH]3)cc2)CC1	0.769 µM (active)
C[C@@H]1COC(Nc2ccc3ncnc(Nc4ccc(OCc5nccs5)c(Cl)c4)c3c2)=N1	24.3 µM (active)

Structure (SMILES)	Potency
O=C(c1cncc(Br)c1)N1CCC(N2CCCC2)CC1	inactive
COc1c(N2C[C@@H]3CCCN[C@H]3C2)c(F)cc2c(=O)c(C(=O)O)cn(C3CC3)c12	inactive
Cc1c(NC(=O)OC[C@@H]2COCCN2)cn2ncnc(Nc3ccc4c(cnn4Cc4cccc(F)c4)c3)c12	24.3 µM (active)
C1=CCOCc2cc(ccc2OCCN2CCCC2)Nc2nccc(n2)-c2cccc(c2)OCC1	7.69 µM (active)
O=C(Nc1cn[nH]c1-c1nc2ccc(CN3CCOCC3)cc2[nH]1)NC1CC1	7.69 µM (active)
CCOc1ccccc1OCCNC(C)Cc1ccc(OC)c(S(N)(=O)=O)c1 (stereo not given)	inactive
COc1cc(C)c(Sc2cnc(NC(=O)c3ccc(CNC(C)C(C)C)cc3)s2)cc1C(=O)N1CCN(C(C)=O)CC1 (stereo not given)	24.3 µM (active)
CC(C)c1ccccc1Cc1cc(C(=O)Nc2ccc(S(=O)(=O)c3ccccc3C(C)(C)C)cc2)c(O)c(O)c1O	21.7 µM (active)
NCC(=O)Nc1ccc(-n2nc(C(F)(F)F)cc2-c2ccc3c(ccc4ccccc43)c2)cc1	24.3 µM (active)
CC[C@H]1CN2CCc3cc(OC)c(OC)cc3[C@H]2C[C@@H]1C[C@@H]1NCCc2cc(OC)c(OC)cc21	0.193 µM (active)
COC(=O)[C@]12CCC(C)(C)C[C@@H]1[C@@H]1C(=O)C=C3[C@@]4(C)C=C(C#N)C(=O)C(C)(C)[C@@H]4CC[C@@]3(C)[C@]1(C)CC2	0.968 µM (active)
CNC(=O)c1cc(Oc2ccc(NC(=O)Nc3cc(C(C)(C)C)nn3-c3ccc4ncccc4c3)c(F)c2)ccn1	24.3 µM (active)
C#Cc1cccc(Nc2ncnc3cc(OC)c(OCCCCCCC(=O)NO)cc23)c1	2.17 µM (active)
Cc1cc(N2CCOCC2)cc2[nH]c(-c3c(NC[C@@H](O)c4cccc(Cl)c4)cc[nH]c3=O)nc12	24.3 µM (active)
CC(=O)SC[C@@H](C)C(=O)N1CCC[C@H]1C(=O)N[C@@H](Cc1ccccc1)C(=O)O	inactive
Cn1cc(-c2[nH]c3cc(NC(=O)[C@H](N)C4CCCCC4)cc4c3c2C=NNC4=O)cn1	inactive
Cc1cc(Nc2nc(N[C@@H](C)c3ccc(F)cc3)c(C#N)cc2F)n[nH]1	inactive
Cc1ccc(C(N)=O)cc1Nc1nccc(-c2cn(C(C)C)c3cnccc23)n1	6.85 µM (active)
COCCn1c2c([n+](Cc3cnccn3)c1C)C(=O)c1ccccc1C2=O	0.0343 µM (active)
Cc1ccc(NC(=O)C2(c3ccc4c(c3)OC(F)(F)O4)CC2)nc1-c1cccc(C(=O)O)c1	0.122 µM (active)
